The list is not random: actives were taken first. Their share in the collection is about 2.4%.
Pol iota inh: qHTS for Inhibitors of Polymerase Iota. Potency, µM (top dose mostly 115 µM), for the others: at the highest dose activity, negative = inhibition, most hits filed as inhibitors. actives 1% (n = 390,000). DNA polymerase iota (Homo sapiens), Q9UNA4. AID 588590, 2011. Pol iota fluorescent replication assay, 10 min
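Fluorescent replication assay read twice, at 0 min and 10 min after adding 50 nM (final) substrate. Enzyme (10 nM) and compounds were first incubated 15 min at room temperature; enzyme-free buffer wells were negative controls.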
POLB inh: qHTS Assay for Inhibitors of DNA Polymerase Beta | AID 485314, 2010 | P06746 | Pol beta primer extension/strand displacement, fluorescence kinetic | actives 1.3% (n = 340,000) | Potency, µM (series often up to 114 µM), without a hit: at the top dose activity change, negative = inhibition, hits mostly inhibitors; note: % is set by controls: 0 for no effect and ±100 for the full control effect
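Curves were derived by four-parameter Hill fits of normalized qHTS data. The kinetic fluorescent primer-extension read was taken at 0 and 10 min after 50 nM substrate, following a 15 min room-temperature preincubation of 10 nM enzyme with compounds.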
FEN1 inh: qHTS Assay for the Inhibitors of Human Flap endonuclease 1 (FEN1) | P39748 | Recombinant FEN1 flap cleavage, fluorescence, 15 min | Potency, µM (top dose mostly 114 µM), for the others: at the top dose activity change, negative = inhibition, most hits filed as inhibitors | actives 0.35% (n = 390,000); note: % is set by controls: 0 for no effect and ±100 for the full control effect; nearly all actives have a fitted effect of over 65% in size
Target sequence (P39748 whole entry, looked up): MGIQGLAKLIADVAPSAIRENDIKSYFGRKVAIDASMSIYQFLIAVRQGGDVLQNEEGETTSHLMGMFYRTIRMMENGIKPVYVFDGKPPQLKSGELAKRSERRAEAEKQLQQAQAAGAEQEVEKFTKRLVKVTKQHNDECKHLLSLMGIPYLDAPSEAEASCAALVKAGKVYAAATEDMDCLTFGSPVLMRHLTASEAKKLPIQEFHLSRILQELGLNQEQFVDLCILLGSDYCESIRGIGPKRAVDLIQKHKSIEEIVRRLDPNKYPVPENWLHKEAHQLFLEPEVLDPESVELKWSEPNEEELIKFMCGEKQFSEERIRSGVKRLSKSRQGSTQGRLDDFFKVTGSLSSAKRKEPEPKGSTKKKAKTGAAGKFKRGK
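Read-out was taken twice, immediately and after 15 min, following addition of 50 nM substrate to 10 nM FEN1 that had sat with test compound for 15 min at room temperature. Curves came from a four-parameter Hill model.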
WRN inhibitor: qHTS for Inhibitors of WRN Helicase. Bifunctional 3'-5' exonuclease/ATP-dependent helicase WRN (Homo sapiens), Q14191. WRN helicase unwinding, fluorescent forked duplex, kinetic. Potency, µM (doses to about 114 µM), inactives show top-dose activity change, negative = inhibition, usual class: inhibitors. actives 0.46% (n = 360,000). AID 651768, 2012; note: % is set by controls: 0 for no effect and ±100 for the full control effect; nearly all actives have a fitted effect of over 55% in size
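WRN at 20 nM final preincubated with compound 15 min at room temperature; reaction started with 100 nM fluorophore/quencher forked duplex oligonucleotide and 2 mM ATP final. Unwinding followed kinetically by red fluorescence (ex 525, em 598 nm).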
POLK inh: qHTS for Inhibitors of Polymerase Kappa. DNA polymerase kappa (Homo sapiens), Q9UBT6. purified Pol kappa, fluorescent DNA synthesis assay, 10 min. Potency, µM (series often up to 107 µM), without a hit: at the top dose activity, negative = inhibition, usual class: inhibitors. actives 0.53% (n = 400,000); note: % is set by controls: 0 for no effect and ±100 for the full control effect
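10 nM Pol kappa was preincubated with compounds for 15 min at room temperature. Reaction started with 50 nM (final) substrate. Fluorescence read kinetically at 0 and 10 min.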
POLH inh: qHTS for Inhibitors of Polymerase Eta; AID 588591, 2011; actives 1.2% (n = 390,000); recombinant Pol eta, fluorescent DNA replication assay; Potency, µM (series often up to 114 µM), for the others: at the highest dose activity change, negative = inhibition, most hits filed as inhibitors; note: % is set by controls: 0 for no effect and ±100 for the full control effect
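Pol eta at 10 nM preincubated with compounds 15 min at room temperature; reaction started with fluorescent substrate (50 nM final) and read kinetically at 0 and 10 min.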
An asterisk follows results filed as active; ? = inconclusive; . = not tested or not shown; [ ] = dose if it differs, or a comment. Calls come from the whole dose curve; as a rule, active = well fitted curve in the direction sought with a large enough effect; inconclusive = small, poorly fitted or top-dose-only effect, or another doubt; inactive = no such curve, though single readings can be large; an effect the other way counts as inactive or inconclusive. Potency is the fitted concentration of half-maximal effect.

SMILES | Pol iota inh | POLB inh | FEN1 inh | WRN inhibitor | POLK inh | POLH inh
COc1ccc(/C=C2\SC(=S)N(C(C(=O)O)c3ccccc3)C2=O)c(OC)c1 (configuration not stated) | ? | -5.3% | -3.6% | -8.5% | -9.2% | -22.8%
CCC(=O)Nc1nnc(S(=O)(=O)N(C)Cc2ccccc2)s1 | -5.3% | 12.1% | -2.7% | . | -6.1% | -7.3%
O=C1N/C(=N/NC(=O)c2cccc3ccccc23)S/C1=C\c1ccccc1OCc1ccccc1 | 28.2µM* | 50.1µM* | ? | 56.2µM* | 50.1µM* | 22.4µM*
CSc1ccc(/C=N\Nc2nncn2N)cc1 | 5.62µM* | 3.2% | ? | 9.7% | -4.1% | -22.4%
CC(C)(C)n1ncc2c(=O)n(Cc3cccc(C(F)(F)F)c3Cl)cnc21 | 5.7% | . | -23.2% | . | -15.3% | .
CN(C)CCNC(=O)c1cccc2nc3c(ccc4ccccc43)nc12 | 79.4µM* | . | 12.6µM* | ? | ? | ?
CCCCCCC[n+]1ccc(/C=C/c2c[nH]c3ccccc23)c2ccccc21 | ? | . | 25.1µM* | . | 31.6µM* | .
COc1ccccc1CCNC(=O)Cn1ccc2cc(S(=O)(=O)N3CCCC3)ccc21 | 25.1% | 2.8% | 0.5% | -13.6% | -12.4% | -6.6%
CCn1c(C)cc(/C=C2/NC(=O)N(CC(=O)Nc3cccc(C)c3)C2=O)c1C | -0.5% | -1.8% | -15.3% | -1.9% | -24.6% | 10.2%
Cc1[nH]n(-c2ccccc2)c(=O)c1C=Nc1cnc2ccccc2c1 | ? | ? | 16.6% | -12.1% | -1.5% | ?
CCOC(=O)C1=C(CC)OC(N)=C(C#N)C1c1cccs1 (configuration not stated) | 1.9% | -17.0% | -3.6% | -6.5% | -15.4%[60.1 µM] | -3.6%
COc1cccc(CNCCSc2nnnn2-c2ccccc2)c1OC | 14.0% | 2.2% | -3.5% | . | -7.9% | -21.5%
CC(C)CCN1C(=O)c2ccc(C(=O)Nc3ccc(Br)cc3C(=O)O)cc2C1=O | ? | -2.5% | -25.2% | -7.6%[11.6 µM] | -34.5% | 31.6µM*
COc1ccc(C(CC(=O)N2CCN(c3ccccc3)CC2)c2c(OC)cc(OC)c3c(-c4ccccc4)cc(=O)oc23)cc1 (configuration not stated) | . | 8.91µM* | . | . | . | .
CCN(CCCCCCN)c1ccc2c(=O)[nH][nH]c(=O)c2c1 | 45.6% | -27.4% | 3.1% | 0.0%[11.6 µM] | -5.0% | 79.4µM*
CC(=O)N1CCc2c(sc(NC(=O)c3ccc([N+](=O)[O-])o3)c2C(N)=O)C1 | . | . | . | -11.7% | . | 50.1µM*
CCn1c(CSc2nnc(-c3cccnc3)n2-c2ccccc2C)nc2cc(C(=O)O)ccc21 | . | 3.55µM* | . | . | . | .
Cc1ccc(CNC(=O)C(C)n2c(=O)cc(-c3ccccc3)c3c(C)nn(C)c32)cc1 (configuration not stated) | 13.8% | -28.6% | 0.5% | . | 0.0% | -24.2%
COc1ccc(Nc2cc(C)nc3ccc(OC)cc23)cc1 | ? | 22.4µM* | ? | -27.4% | -22.0% | -11.5%
CO/N=C(\C(=O)N[C@@H]1C(=O)N2C(C(=O)O)=C(COC(N)=O)CS[C@H]12)c1ccco1 | 39.8µM* | ? | -2.9% | -34.8% | ? | 2.51µM*
Cc1ccc(C(C)C)c(OCCSc2nc(-c3ccccc3F)nc3cc(=O)[nH]n23)c1 | ? | 15.8µM* | ? | . | -11.4% | ?
O=C(Nc1ccc2nc(SCC(=O)N3CCCc4ccccc43)sc2c1)c1cccc(Cl)c1 | 6.2% | 6.6% | 3.7% | . | -0.9% | -6.4%
Cc1cc(C)c2oc(-c3ccc(C)c(NC(=O)/C=C/c4ccco4)c3)nc2c1 | 22.4µM* | ? | ? | . | -38.5% | ?
CC#C[C@]1(O)CC[C@H]2C3CCC4=CC(=O)CCC4=C3[C@@H](c3ccc(N(C)C)cc3)C[C@@]21C (some centres not stated) | ? | -4.1%[57.1 µM] | . | . | 6.1%[19.4 µM] | 4.0%[57.1 µM]
Cc1ccc2nc3c(c(C(=O)O)c2c1)CCC3 | ? | 44.7µM* | ? | -10.3%[57.1 µM] | -42.5% | 31.6µM*
SMILES | Pol iota inh | POLB inh | FEN1 inh | WRN inhibitor | POLK inh | POLH inh
CCOc1ccc(S(=O)(=O)Nc2ccccc2C(=O)N2CCCC2)cc1 | 21.6% | 0.7% | 1.9% | -19.1% | -6.8% | -9.6%
O=Cc1cc2cc3c(cc2nc1Cl)OCCO3 | 37.2% | 4.2% | 5.4% | 8.7% | 1.4% | 8.3%
Cc1cc(=O)oc2cc(OCC(=O)N/N=C/c3cc([N+](=O)[O-])ccc3O)ccc12 | ? | 31.6µM* | 15.9% | -1.4% | -18.9% | ?
Cc1cccc(NC(=O)CNC(=O)Cn2ncc(Cl)c(Cl)c2=O)c1C | 15.8µM* | . | -9.1% | ? | ? | 3.98µM*
Cc1occc1-c1nnc(SCc2cc(=O)n3cc(Br)ccc3n2)n1C | ? | 44.7µM* | -2.7% | -13.8% | -44.8% | ?
NNC(=S)Nc1cccc(-c2n[nH]c(=S)o2)c1 | -11.8% | ? | 50.1µM* | -17.3%[11.6 µM] | -30.0% | 79.4µM*
Cc1cc(C)c2c(=O)n(CC(=O)Nc3ccc(Cl)cc3)sc2n1 | -12.2% | -12.1% | ? | 0.5% | -5.2% | -6.6%
CC(C)CC(NC(=O)OC(C)(C)C)c1cn([C@@H](Cc2ccc(O)cc2)C(=O)N2CCN(C(=O)OC(C)(C)C)CC2)nn1 (some centres not stated) | 14.8% | 35.5µM* | -4.6% | -6.2% | -7.4% | -22.3%
O=C(O)c1cc(-c2ccc(/C=c3\sc4nc5ccc(Br)cc5n4c3=O)o2)ccc1Cl | . | 1.58µM* | . | . | . | .
Cc1ccc(C)c(Cn2c(-c3cccs3)nc3ccccc32)c1 | -2.6% | 3.5% | -5.0% | . | -12.3% | -15.9%
COc1cc(OC)cc(C(=O)Nc2nc(-c3nnn(-c4ccc(F)c(Cl)c4)c3C)ns2)c1 | ? | 3.16µM* | -27.0% | . | 9.8% | -12.9%
CCOC(=O)c1ccc(N2C(=O)c3n[nH]c(-c4cccs4)c3C2c2cccc(OC)c2)cc1 (configuration not stated) | -15.4% | -0.4% | -1.2% | . | -3.2% | -23.6%
O=C(COc1ccccc1C(=O)Nc1ccccc1)Nc1ccccc1Cl | -22.2% | . | 0.4% | . | -1.0% | .
CC(NS(=O)(=O)c1ccccc1)C(=O)NC1CCCC1 (configuration not stated) | -22.5% | ? | -4.1% | -4.7% | -8.5% | 79.4µM*
O=C1c2cccnc2C(=O)N1CO | 4.2% | 36.3% | -1.3% | -5.8% | -10.1% | -11.5%
COc1ccc(C(=O)Nc2cccc3cccnc23)cc1OC | 5.4%[58.9 µM] | 24.4% | -20.5% | -0.3% | -9.8% | -8.4%

Source: PubChem BioAssay (National Center for Advancing Translational Sciences (NCATS))
